Experiment [1] has as its target Glucocorticoid receptor (Homo sapiens) (UniProt P04150). Description: ATG_GR_TRANS: Attagene TRANS-FACTORIAL HepG2 Assay for human Glucocorticoid Receptor (GR) (AID 2282978; active = hit-call score of the fitted dose curve at least 0.9, where 1 is the maximum;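 note: activators score as hits since higher reporter transcript over DMSO is fitted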). The conditions noted are these: HepG2 Attagene TRANS GR reporter, mRNA transcription. In a few lines:
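Exogenous NR-GAL4 fusion activity was assessed through induced GAL4-UAS reporter transcripts in transfected human HepG2 cells, quantified after 24 h by RT-PCR and fluorescent capillary electrophoresis with DMSO as baseline.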

In experiment [2] the target is Oxysterols receptor LXR-alpha (Homo sapiens) (UniProt Q13133). Nature of the experiment: ATG_LXRa_TRANS: Attagene TRANS-FACTORIAL HepG2 Assay for human Liver X Receptor alpha (LXRa) (AID 2282980; active = hit-call score of the fitted dose curve at least 0.9, where 1 is the maximum). The conditions noted are these: HepG2 Attagene TRANS reporter, LXRa transactivation. The method, boiled down:
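Transfect HepG2 with GAL4-UAS multiplex reporter constructs (TRANS format, chimeric receptor-GAL4); treat 24 h; extract RNA, reverse-transcribe, PCR-amplify, FAM-label, HpaI-digest; resolve fragments by capillary electrophoresis. Upward response vs DMSO.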

Experiment [3] is described as follows: ATG_M_32_TRANS: Attagene TRANS-FACTORIAL HepG2 Assay for M32 Transcription Factor (Internal Marker) (AID 2282984; active = hit-call score of the fitted dose curve at least 0.9, where 1 is the maximum;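 note: transcript level of a background control reporter unit measured by RT-PCR and capillary electrophoresis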). As to conditions: HepG2 Attagene TRANS M32 internal marker reporter. The method, boiled down: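 Cell-based TRANS-format assay in HepG2: exogenous chimeric GAL4 reporter units transiently expressed, compounds applied 24 h. Reporter mRNA detected by RT-PCR plus capillary electrophoresis; this readout is an internal background marker.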

In experiment [4] the target is Transcriptional activator Myb (Homo sapiens) (UniProt P10242). Description: ATG_Myb_CIS: Attagene CIS-FACTORIAL HepG2 Assay for human Myeloblastosis (Myb) Proto-Oncogene Transcription Factor (AID 2282986). The conditions noted are these: HepG2 Attagene CIS-FACTORIAL Myb reporter transcription; actives raise or lower the signal. The method, boiled down: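 In this HepG2 transient-transfection format, cis-regulated reporter mRNA is quantified 24 h post-dosing by RT-PCR with capillary electrophoresis, fitted bidirectionally to DMSO baseline.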
Sequence of Transcriptional activator Myb (Homo sapiens) (P10242 whole entry, looked up): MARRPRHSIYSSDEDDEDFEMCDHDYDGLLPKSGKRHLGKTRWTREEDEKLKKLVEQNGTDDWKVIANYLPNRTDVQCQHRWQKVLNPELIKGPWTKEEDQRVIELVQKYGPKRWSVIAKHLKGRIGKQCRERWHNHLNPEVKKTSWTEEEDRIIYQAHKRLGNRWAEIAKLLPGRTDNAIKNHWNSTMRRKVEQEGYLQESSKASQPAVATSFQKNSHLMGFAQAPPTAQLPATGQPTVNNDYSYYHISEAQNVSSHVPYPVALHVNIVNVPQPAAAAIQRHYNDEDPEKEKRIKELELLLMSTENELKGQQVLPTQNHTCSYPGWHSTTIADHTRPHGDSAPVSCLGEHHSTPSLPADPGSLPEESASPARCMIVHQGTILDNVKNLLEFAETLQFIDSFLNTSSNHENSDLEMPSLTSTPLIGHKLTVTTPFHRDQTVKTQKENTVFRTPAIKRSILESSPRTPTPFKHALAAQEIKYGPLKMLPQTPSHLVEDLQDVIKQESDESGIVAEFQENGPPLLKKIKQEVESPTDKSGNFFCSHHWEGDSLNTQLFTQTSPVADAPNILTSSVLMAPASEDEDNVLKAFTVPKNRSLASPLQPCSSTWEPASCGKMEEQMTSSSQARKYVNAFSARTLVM

For experiment [5], the target named is Nuclear respiratory factor 1 (Homo sapiens) (UniProt Q16656). Description: ATG_NRF1_CIS: Attagene CIS-FACTORIAL HepG2 Assay for human Nuclear Respiratory Factor 1 (NRF1) Orphan Gene (AID 2282987). As to conditions: HepG2 NRF1 cis-element reporter, Attagene multiplex; actives raise or lower the signal. In a few lines:
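Using DMSO as baseline, gain- or loss-of-signal was fitted for reporter mRNA levels in HepG2 cells transiently transfected with cis-regulated reporter units. Samples were taken 24 h after dosing and read by RT-PCR with capillary electrophoresis.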

Experiment [6] in a line: ATG_NFI_CIS: Attagene CIS-FACTORIAL HepG2 Assay for human Nuclear Factor I (NFI) (AID 2282989). As to conditions: HepG2 cis-regulatory reporter, NFI response element transcription; actives raise or lower the signal. The method, boiled down: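 Transfected HepG2 liver cells, exposed 24 h, supplied total RNA for oligo(dT) reverse transcription and reporter-specific PCR. Labelled, HpaI-cut fragments were sized by capillary electrophoresis; DMSO set the baseline for bidirectional fitting.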

For experiment [7], the target named is Myc proto-oncogene protein (Homo sapiens) (UniProt P01106). Nature of the experiment: ATG_Myc_CIS: Attagene CIS-FACTORIAL HepG2 Assay for human Myelocytomatosis (Myc) Proto-Oncogene Transcription Factor (AID 2282990). The conditions noted are these: HepG2, Attagene cis-reporter transcription factor activity; actives raise or lower the signal. In a few lines: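 HepG2, transient MRTU transfection (cis promoters, endogenous TFs); 24 h dosing; TriZol RNA → oligo(dT) RT → PCR → 6-FAM primer extension → HpaI cut → CE. Bidirectional fit vs DMSO.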
Sequence of Myc proto-oncogene protein (Homo sapiens) (P01106 whole entry, looked up): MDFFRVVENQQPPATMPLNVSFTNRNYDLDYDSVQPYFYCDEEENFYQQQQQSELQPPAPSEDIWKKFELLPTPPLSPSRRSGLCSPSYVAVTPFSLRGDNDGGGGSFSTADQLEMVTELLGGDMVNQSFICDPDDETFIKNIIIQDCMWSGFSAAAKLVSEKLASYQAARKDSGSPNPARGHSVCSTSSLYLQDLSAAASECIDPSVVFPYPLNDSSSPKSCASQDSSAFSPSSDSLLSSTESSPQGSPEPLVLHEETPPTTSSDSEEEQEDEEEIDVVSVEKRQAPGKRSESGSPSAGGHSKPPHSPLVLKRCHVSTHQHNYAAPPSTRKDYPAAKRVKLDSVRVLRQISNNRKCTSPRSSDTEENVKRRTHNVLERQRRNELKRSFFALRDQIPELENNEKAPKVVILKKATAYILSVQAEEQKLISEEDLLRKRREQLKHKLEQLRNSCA

Experiment [8] in a line: ATG_NF_kB_CIS: Attagene CIS-FACTORIAL HepG2 Assay for human Nuclear Factor Kappa B (NF-kB) (AID 2282991). As to conditions: HepG2 Attagene cis-factorial NF-kB reporter mRNA; actives raise or lower the signal. In a few lines: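 Endpoint from a 52-component multiplexed HepG2 reporter panel: cis-regulated transcription units transiently transfected, 24 h dosing, reporter mRNA quantified by RT-PCR and capillary electrophoresis, scored as increase or decrease against DMSO.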

Experiment [9] can be described thus: ATG_NRF2_ARE_CIS: Attagene CIS-FACTORIAL HepG2 Assay for human Nuclear Factor Erythroid 2 Related Factor 2 (NFR2) response to Antioxidant Response Elements (ARE) (AID 2282992).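 For AC50: reporter mRNA level measured by RT-PCR and capillary electrophoresis fluorescence.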 As to conditions: HepG2 Attagene ARE/NRF2 reporter, transcription factor activity; actives raise or lower the signal. In a few lines:
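Fluorescence intensity of reporter-specific cDNA fragments, separated by capillary electrophoresis, reflects mRNA induction in transfected HepG2 cells at 24 h. Activity is fitted bidirectionally, DMSO serving as baseline.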

Experiment [10] is described as follows: ATG_Oct_MLP_CIS: Attagene CIS-FACTORIAL HepG2 Assay for human Octamer-Binding Transcription Factor (Oct) (AID 2282993). As to conditions: HepG2 Attagene cis-factorial Oct reporter, mRNA; actives raise or lower the signal. In a few lines:
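Using HepG2 cells bearing transfected cis-reporter constructs, mRNA induction was read after 24 h by fluorescent RT-PCR and capillary electrophoresis, with DMSO defining baseline for gain- or loss-of-signal fits.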

For experiment [11], the target named is Cellular tumor antigen p53 (Homo sapiens) (UniProt P04637). Description: ATG_p53_CIS: Attagene CIS-FACTORIAL HepG2 Assay for human p53 Transcription Factor (AID 2282994). The conditions noted are these: HepG2 p53 cis-element reporter, Attagene mRNA; actives raise or lower the signal. The method, boiled down: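 Transiently transfected HepG2 (multiple cis reporter transcription units); exposure 24 h; reporter RNA via RT-PCR, 6-FAM extension, 2 h HpaI digest at 37 C, CE detection; DMSO baseline.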
Sequence of Cellular tumor antigen p53 (Homo sapiens) (P04637 whole entry, looked up): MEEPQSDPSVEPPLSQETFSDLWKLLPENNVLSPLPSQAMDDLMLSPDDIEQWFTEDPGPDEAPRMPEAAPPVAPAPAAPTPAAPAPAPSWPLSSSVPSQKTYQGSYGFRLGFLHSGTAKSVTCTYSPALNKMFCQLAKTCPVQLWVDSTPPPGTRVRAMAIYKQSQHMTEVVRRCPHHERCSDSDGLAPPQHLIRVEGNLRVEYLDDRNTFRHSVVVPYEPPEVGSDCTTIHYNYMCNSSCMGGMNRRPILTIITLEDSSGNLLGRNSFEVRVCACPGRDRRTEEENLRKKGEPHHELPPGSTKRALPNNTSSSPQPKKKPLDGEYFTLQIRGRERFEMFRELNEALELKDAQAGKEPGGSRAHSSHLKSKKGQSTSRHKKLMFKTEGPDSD

Experiment [12] in a line: BSK_3C_TissueFactor: BioMAP Diversity Plus: 3C Assay for Tissue Factor Biomarker Activity (AID 2282997). The conditions noted are these: BioMAP 3C HUVEC, tissue factor biomarker readout; actives raise or lower the signal. In a few lines:
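After a 24 h chemical exposure of primary human umbilical vein endothelial cells, Tissue Factor levels were quantified by ELISA.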

Experiment [13] can be described thus: BSK_3C_uPAR: BioMAP Diversity Plus: 3C Assay for Urokinase-type plasminogen activator receptor (uPAR) Biomarker Activity (AID 2282998). As to conditions: BioMAP 3C HUVEC, uPAR biomarker ELISA; actives raise or lower the signal. In a few lines:
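In this endothelial cell-based assay, human umbilical vein primary cells were treated with chemicals and harvested at 24 h. uPAR was quantified using ELISA, with gains or losses fitted relative to DMSO controls.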

Experiment [14] can be described thus: BSK_3C_VCAM1: BioMAP Diversity Plus: 3C Assay for Vascular cell adhesion molecule 1 (VCAM1) Biomarker Activity (AID 2282999). As to conditions: BioMAP 3C HUVEC, VCAM1 ELISA, cytokine-stimulated; actives raise or lower the signal. In a few lines: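 Activity fitted in both directions relative to DMSO, with ELISA measurement of the surface marker on primary HUVEC (3C) at 24 h post-treatment; parallel SRB staining (0.1% SRB, TCA-fixed, 560 nm) flagged overt cytotoxicity.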

A short description of experiment [15]: BSK_4H_Eotaxin3: BioMAP Diversity Plus: 4H Assay for Eotaxin 3 Biomarker Activity (AID 2283000).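 For outcome: CCL26 protein level quantified by ELISA in parallel with SRB cytotoxicity check.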 The conditions noted are these: primary human endothelial cells (HUVEC); actives raise or lower the signal. The method, boiled down: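 Chemicals were added to human umbilical vein endothelium cultures, and Eotaxin-3 was quantified by ELISA at 24 h. Values were derived by bidirectional fitting with DMSO serving as negative control and activity baseline.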

Experiment [16] is described as follows: ATG_M_06_TRANS: Attagene TRANS-FACTORIAL HepG2 Assay for M06 Transcription Factor (Internal Marker) (AID 2282983; active = hit-call score of the fitted dose curve at least 0.9, where 1 is the maximum;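 note: reporter transcript level by RT-PCR then capillary electrophoresis fluorescence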). As to conditions: HepG2 Attagene TRANS M06 internal marker reporter. In a few lines: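 Background control endpoint: reporter mRNA from transiently transfected HepG2 after 24 h dosing, detected by RT-PCR with capillary electrophoresis fluorescence. Analysed for gain versus DMSO.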

In experiment [17] the target is Nuclear receptor subfamily 4 group A member 2 (Homo sapiens) (UniProt P43354). Nature of the experiment: ATG_NURR1_TRANS: Attagene TRANS-FACTORIAL HepG2 Assay for human Nuclear Receptor Related Protein 1 (NURR1) (AID 2282985; active = hit-call score of the fitted dose curve at least 0.9, where 1 is the maximum). As to conditions: HepG2 Attagene TRANS reporter, mRNA readout. The method, boiled down:
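Measures transcriptional activation by an exogenous NR-Gal4 chimera in transfected HepG2 liver cells. After 24 h, reporter RNA is reverse-transcribed, amplified and resolved by capillary electrophoresis; DMSO defines baseline.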

Experiment [18] has as its target Bile acid receptor (Homo sapiens) (UniProt Q96RI1). Description: ATG_FXR_TRANS: Attagene TRANS-FACTORIAL HepG2 Assay for Farnesoid X Receptor (FXR) (AID 2282979; active = hit-call score of the fitted dose curve at least 0.9, where 1 is the maximum;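 note: hits raise reporter mRNA above DMSO so AC50 marks FXR activation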). As to conditions: HepG2 Attagene TRANS FXR-GAL4 reporter transcription. In a few lines:
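Transient transfection of HepG2 with multiplexed GAL4-UAS reporter units; exogenous FXR-GAL4 chimera. Dose 24 h → TriZol RNA → oligo(dT) RT → PCR, 6-FAM primer extension, HpaI cut → CE. Gain vs DMSO.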

Experiment [19] deals with Oxysterols receptor LXR-beta (Homo sapiens) (UniProt P55055). Nature of the experiment: ATG_LXRb_TRANS: Attagene TRANS-FACTORIAL HepG2 Assay for human Liver X Receptor beta (LXRb) (AID 2282981; active = hit-call score of the fitted dose curve at least 0.9, where 1 is the maximum). The conditions noted are these: HepG2 Attagene TRANS GAL4-LXRb reporter, mRNA. In a few lines: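 After 24 h of chemical treatment, transfected HepG2 cells yield total RNA; reporter cDNA is PCR-amplified, FAM-labelled, HpaI-cut and run on capillary electrophoresis. Signal reflects chimeric LXRb-Gal4 activity on GAL4-UAS reporters.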
Sequence of Oxysterols receptor LXR-beta (Homo sapiens) (P55055 whole entry, looked up, the tested form may be a part): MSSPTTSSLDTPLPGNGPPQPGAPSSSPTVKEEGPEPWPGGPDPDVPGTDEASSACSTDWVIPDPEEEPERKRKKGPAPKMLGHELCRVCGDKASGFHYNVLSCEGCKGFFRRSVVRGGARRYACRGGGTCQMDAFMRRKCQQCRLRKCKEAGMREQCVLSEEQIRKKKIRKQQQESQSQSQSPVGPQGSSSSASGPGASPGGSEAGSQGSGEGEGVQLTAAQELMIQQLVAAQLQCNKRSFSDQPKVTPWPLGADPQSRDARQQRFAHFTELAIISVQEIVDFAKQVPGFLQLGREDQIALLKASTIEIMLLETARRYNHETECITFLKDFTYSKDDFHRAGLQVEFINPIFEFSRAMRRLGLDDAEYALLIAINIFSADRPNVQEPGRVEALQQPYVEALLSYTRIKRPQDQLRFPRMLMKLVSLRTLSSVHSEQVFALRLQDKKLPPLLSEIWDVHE

Results filed as inconclusive are left out. Active and inactive are the calls of the source. Rule for the calls, unless noted: active = hit-call score of the fitted dose curve at least 0.9, where 1 is the maximum; inactive = score below 0.9.

Sequence of Bile acid receptor (Homo sapiens) (Q96RI1 whole entry, looked up, the tested form may be a part): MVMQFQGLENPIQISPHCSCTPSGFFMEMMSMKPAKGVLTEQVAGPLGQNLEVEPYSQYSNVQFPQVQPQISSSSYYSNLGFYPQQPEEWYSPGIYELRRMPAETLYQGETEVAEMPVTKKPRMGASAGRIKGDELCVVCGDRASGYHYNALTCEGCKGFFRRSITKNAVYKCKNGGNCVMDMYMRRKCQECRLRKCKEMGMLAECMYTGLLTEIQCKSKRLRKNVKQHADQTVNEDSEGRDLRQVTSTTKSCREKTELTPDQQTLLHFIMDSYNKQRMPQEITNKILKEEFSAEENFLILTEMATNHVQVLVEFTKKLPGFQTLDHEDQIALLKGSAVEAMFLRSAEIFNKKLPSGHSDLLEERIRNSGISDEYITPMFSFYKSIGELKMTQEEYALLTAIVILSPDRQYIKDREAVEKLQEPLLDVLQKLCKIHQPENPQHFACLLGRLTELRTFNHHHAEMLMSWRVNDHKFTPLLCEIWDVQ
Sequence of Oxysterols receptor LXR-alpha (Homo sapiens) (Q13133 whole entry, looked up, the tested form may be a part): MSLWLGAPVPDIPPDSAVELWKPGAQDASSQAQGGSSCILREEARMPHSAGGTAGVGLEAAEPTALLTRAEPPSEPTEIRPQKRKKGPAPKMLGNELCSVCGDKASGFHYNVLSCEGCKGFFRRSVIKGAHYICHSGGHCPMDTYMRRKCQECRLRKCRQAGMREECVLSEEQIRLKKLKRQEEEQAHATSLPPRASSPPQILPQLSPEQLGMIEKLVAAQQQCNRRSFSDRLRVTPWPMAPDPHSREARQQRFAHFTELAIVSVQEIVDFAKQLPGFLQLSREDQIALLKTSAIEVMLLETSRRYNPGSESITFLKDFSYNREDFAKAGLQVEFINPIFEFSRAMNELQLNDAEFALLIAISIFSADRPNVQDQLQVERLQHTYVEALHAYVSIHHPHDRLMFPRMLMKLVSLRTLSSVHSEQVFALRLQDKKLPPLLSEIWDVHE
Sequence of Nuclear respiratory factor 1 (Homo sapiens) (Q16656 whole entry, looked up): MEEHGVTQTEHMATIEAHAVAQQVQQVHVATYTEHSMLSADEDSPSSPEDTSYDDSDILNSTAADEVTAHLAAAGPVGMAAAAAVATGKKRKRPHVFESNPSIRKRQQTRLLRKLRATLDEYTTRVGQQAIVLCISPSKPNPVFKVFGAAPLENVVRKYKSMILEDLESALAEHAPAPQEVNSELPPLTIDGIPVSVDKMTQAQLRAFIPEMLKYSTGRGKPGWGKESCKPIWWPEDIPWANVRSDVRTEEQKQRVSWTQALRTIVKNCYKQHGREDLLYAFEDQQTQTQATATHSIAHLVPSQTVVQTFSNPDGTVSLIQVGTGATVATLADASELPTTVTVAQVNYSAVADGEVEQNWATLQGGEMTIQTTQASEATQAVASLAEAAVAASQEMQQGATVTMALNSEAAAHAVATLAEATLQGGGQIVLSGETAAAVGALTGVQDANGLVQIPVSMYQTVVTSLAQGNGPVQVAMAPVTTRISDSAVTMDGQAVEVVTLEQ
Sequence of Nuclear receptor subfamily 4 group A member 2 (Homo sapiens) (P43354 whole entry, looked up, the tested form may be a part): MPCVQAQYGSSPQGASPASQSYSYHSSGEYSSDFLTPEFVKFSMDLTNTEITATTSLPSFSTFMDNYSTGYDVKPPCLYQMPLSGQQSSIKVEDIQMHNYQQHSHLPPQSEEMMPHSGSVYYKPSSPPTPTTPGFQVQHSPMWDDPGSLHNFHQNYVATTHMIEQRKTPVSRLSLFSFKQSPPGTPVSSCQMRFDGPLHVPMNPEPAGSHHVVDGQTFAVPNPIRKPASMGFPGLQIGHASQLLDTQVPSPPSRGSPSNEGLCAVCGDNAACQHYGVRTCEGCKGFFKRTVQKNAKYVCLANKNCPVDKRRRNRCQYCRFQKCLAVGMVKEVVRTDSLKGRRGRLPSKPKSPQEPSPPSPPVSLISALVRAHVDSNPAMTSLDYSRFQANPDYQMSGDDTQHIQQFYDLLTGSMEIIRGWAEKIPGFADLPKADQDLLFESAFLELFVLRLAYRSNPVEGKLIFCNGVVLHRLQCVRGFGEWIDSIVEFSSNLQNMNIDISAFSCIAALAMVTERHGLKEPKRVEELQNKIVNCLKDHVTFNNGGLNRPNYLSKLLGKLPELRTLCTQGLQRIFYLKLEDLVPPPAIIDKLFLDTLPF
Sequence of Glucocorticoid receptor (Homo sapiens) (P04150 whole entry, looked up, the tested form may be a part): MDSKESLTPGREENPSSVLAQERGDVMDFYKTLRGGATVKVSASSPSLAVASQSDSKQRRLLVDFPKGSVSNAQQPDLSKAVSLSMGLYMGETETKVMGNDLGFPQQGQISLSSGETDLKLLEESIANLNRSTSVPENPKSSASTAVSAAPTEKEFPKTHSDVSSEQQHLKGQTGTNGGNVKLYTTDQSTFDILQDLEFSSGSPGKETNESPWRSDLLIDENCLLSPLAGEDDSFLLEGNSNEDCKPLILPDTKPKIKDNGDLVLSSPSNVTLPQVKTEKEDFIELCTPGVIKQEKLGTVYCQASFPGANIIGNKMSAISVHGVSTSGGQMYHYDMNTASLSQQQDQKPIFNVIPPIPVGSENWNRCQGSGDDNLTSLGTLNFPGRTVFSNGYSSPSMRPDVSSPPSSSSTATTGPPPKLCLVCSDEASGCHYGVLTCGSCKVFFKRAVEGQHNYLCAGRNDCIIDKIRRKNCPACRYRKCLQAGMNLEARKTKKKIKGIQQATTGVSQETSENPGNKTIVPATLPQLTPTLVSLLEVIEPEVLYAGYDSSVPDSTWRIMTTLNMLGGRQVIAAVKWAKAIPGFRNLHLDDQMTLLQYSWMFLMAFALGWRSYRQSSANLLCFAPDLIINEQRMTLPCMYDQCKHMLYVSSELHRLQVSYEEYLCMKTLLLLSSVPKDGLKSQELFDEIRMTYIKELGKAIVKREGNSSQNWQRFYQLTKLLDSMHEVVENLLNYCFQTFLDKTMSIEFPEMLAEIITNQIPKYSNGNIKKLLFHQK

What is called AC50 is the concentration giving half of the maximal activity seen. Consider `O=C(Oc1ccc(Br)cc1)N1CCN2CCC1CC2`, for which the molecule was classed as inactive in experiment [1], in experiment [2], in [3], in experiment [4], in experiment [5] and in experiment [6]. Moreover, the result in [7], in [9], in [10], in experiment [12], in experiment [13] and in experiment [14] was inactive. Besides, the outcome in experiment [15] was inactive. For the same molecule, the AC50 was 60.9 µM (active) in [8] and 64.9 µM (active) in experiment [11].
Take `Nc1ccc(Oc2ccc(N)cc2)cc1`: the molecule was called inactive in experiment [1], in experiment [2], in [16], in [3], in experiment [17] and in experiment [4]. Further, the result in [5], in [6], in experiment [8], in experiment [9], in [10] and in experiment [11] was inactive. For the same molecule, the outcome in [12], in [13], in experiment [14] and in [15] was inactive.
With `Nc1ccc(Cl)cc1N`, the molecule was classed as inactive in experiment [1], in experiment [18], in experiment [2], in experiment [19], in [16] and in experiment [3]. Also, the result in experiment [17], in [4], in experiment [6], in experiment [7], in experiment [8] and in experiment [12] was inactive. Moreover, the result in experiment [13] was inactive. The half-maximal activity concentration (AC50) in experiment [9] is 5.68 µM (active); in experiment [10], 29.5 µM (active); in [11] it was 8.6 µM (active); in experiment [14], 4.34 µM (active); in experiment [15], 2.15 µM (active).
Consider `Clc1ccc(C(c2ccc(Cl)cc2)C(Cl)(Cl)Cl)cc1`, for which the result in experiment [1], in [19], in experiment [16], in [3], in experiment [17] and in experiment [4] was inactive. Besides, the call in experiment [5], in [8], in experiment [10] and in experiment [11] was inactive. For the same molecule, the AC50 in [6] is 42.1 µM (active); in [9], 36.4 µM (active); in [12], 27.7 µM (active); in [13] it was 15.2 µM (active); in [14] it was 27.5 µM (active); in experiment [15], 30.1 µM (active).
As for `Cc1cccc(N)c1N`, the molecule was called inactive in experiment [1], in experiment [18], in [2], in experiment [16], in [3] and in experiment [17]. Moreover, the call in experiment [4], in experiment [6], in experiment [7], in [8], in experiment [11] and in experiment [12] was inactive. For the same molecule, the outcome in [13] and in experiment [15] was inactive. The AC50 in experiment [9] was 21.6 µM (active); in experiment [10] it was 167 µM (active); in experiment [14], 16 µM (active).
Turning to `OCCCl`, the molecule was classed as inactive in experiment [1], in experiment [18], in [2], in [19], in experiment [16] and in experiment [4]. Further, the call in experiment [5], in experiment [6], in experiment [7], in experiment [9], in experiment [10] and in experiment [11] was inactive. For the same molecule, the outcome in experiment [12], in experiment [13], in experiment [14] and in [15] was inactive.
`Nc1ccc(Cc2ccc(N)cc2)cc1`: the result in experiment [1], in experiment [18], in experiment [2], in experiment [16], in [3] and in experiment [4] was inactive. The outcome in [6], in experiment [8], in experiment [9], in experiment [10], in experiment [11] and in experiment [12] was inactive. The result in [13], in experiment [14] and in experiment [15] was inactive.

The values are drawn from PubChem BioAssay (EPA / NIEHS).
